Results from the supplement of paper PMC10849652.
About 8,800 targets were measured; listed, in parts, are those with a hit and a random draw of the rest. About 0.5% of all pairs of compound and target were hits. Values without a mark were called inactive.

Columns and labels:
Test in all cases: log2 fold change, soluble protein after heating vs DMSO (PISA); higher = thermal stabilisation; K562 lysate, 10 uM; active = over 0.2 and 3.5 SD of the protein, either way, in both replicates (recomputed)
[1] = compound: NCC(=O)Nc1ccc(-n2nc(C(F)(F)F)cc2-c2ccc3c(ccc4ccccc43)c2)cc1
How it was run: (§1)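 Log-two fold change in thermal stability relative to solvent controls is reported from duplicates. For each sample, crude K562 extract from dounce-homogenised pellets in PBS pH 7.4 with 1 mM MgCl2, at 1 mg/mL protein, was treated with 10 μM compound for 30 min. Aliquots heated for 3 min across 48°C-58°C were pooled, brought to 0.5% NP-40 at 4°C and cleared at 21,000xg for 90 min. The supernatant was quantified by TMTpro 16plex LC-MS/MS with channel sums equalised.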

vorinostat = compound: O=C(CCCCCCC(=O)Nc1ccccc1)NO [vorinostat]
How it was run: as §1

silmitasertib = compound: O=C(O)c1ccc2c(c1)nc(Nc1cccc(Cl)c1)c1ccncc12 [silmitasertib]
How it was run: as §1

[2] = compound: O=C1NC(=O)C(c2cnc3ccccn23)=C1c1cn2c3c(cc(F)cc13)CN(C(=O)N1CCCCC1)CC2
How it was run: as §1

entospletinib = compound: c1cn2cc(-c3ccc4cn[nH]c4c3)nc(Nc3ccc(N4CCOCC4)cc3)c2n1 [entospletinib]
How it was run: as §1

Chain of UniProt O95149 (O95149 whole entry, looked up): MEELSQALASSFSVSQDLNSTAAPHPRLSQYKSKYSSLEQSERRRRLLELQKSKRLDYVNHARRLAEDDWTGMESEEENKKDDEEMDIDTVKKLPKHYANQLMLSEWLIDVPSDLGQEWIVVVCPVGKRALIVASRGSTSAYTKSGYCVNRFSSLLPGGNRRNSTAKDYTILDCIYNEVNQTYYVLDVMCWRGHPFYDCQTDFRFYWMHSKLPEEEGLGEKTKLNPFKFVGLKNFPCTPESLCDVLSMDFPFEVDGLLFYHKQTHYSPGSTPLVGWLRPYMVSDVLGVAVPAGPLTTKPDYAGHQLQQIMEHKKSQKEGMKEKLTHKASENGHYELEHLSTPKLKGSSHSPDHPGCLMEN
Chain of UniProt O60225 (O60225 whole entry, looked up): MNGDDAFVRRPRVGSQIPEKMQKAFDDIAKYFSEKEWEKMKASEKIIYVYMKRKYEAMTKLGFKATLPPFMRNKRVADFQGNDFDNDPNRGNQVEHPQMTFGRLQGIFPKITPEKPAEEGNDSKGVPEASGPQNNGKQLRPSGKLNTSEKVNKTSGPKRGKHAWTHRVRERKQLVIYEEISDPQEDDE
Chain of UniProt O60906 (O60906 whole entry, looked up): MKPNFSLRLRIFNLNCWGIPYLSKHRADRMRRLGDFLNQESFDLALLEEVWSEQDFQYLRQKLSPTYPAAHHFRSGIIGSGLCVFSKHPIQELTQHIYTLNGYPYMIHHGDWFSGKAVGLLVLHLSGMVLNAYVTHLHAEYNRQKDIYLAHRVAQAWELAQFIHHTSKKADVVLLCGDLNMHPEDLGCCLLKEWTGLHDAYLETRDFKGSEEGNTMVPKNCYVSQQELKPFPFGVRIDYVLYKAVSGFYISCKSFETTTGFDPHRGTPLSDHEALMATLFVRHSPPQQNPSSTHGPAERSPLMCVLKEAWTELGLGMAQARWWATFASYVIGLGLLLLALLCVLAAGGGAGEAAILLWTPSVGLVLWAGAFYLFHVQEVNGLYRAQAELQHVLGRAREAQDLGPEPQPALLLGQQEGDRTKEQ
Chain of UniProt Q6PML9 (Q6PML9 whole entry, looked up): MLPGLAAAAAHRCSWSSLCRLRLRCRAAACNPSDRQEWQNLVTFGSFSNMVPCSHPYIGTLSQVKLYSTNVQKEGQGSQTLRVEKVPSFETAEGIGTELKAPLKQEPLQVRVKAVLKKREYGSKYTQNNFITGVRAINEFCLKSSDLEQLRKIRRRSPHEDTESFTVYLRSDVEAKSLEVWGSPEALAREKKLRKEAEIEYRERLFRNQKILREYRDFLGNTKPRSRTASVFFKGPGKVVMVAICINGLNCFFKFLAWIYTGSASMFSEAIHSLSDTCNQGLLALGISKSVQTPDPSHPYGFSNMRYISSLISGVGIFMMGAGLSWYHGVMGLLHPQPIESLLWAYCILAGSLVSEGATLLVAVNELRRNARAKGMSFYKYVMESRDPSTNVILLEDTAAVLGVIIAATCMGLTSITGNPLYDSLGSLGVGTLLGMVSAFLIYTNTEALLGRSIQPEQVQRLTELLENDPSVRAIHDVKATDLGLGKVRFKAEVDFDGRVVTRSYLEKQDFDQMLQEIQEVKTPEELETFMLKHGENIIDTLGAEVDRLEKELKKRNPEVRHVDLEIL
Chain of UniProt O43805 (O43805 whole entry, looked up): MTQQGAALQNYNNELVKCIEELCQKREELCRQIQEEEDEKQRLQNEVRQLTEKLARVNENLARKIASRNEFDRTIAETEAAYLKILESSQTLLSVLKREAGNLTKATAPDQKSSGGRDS
Chain of UniProt Q9P289 (Q9P289 whole entry, looked up): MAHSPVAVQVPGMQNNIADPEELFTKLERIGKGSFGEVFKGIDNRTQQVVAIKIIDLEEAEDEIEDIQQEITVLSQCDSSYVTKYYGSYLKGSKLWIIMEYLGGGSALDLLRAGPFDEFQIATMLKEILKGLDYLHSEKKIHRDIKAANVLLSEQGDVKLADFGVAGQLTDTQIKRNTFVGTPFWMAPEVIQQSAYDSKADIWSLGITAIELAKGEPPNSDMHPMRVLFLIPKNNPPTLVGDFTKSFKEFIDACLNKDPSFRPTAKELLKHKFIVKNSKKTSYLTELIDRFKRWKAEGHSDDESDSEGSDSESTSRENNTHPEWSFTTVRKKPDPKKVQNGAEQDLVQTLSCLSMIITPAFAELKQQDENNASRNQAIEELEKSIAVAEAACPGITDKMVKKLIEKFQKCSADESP
Chain of UniProt Q15527 (Q15527 whole entry, looked up): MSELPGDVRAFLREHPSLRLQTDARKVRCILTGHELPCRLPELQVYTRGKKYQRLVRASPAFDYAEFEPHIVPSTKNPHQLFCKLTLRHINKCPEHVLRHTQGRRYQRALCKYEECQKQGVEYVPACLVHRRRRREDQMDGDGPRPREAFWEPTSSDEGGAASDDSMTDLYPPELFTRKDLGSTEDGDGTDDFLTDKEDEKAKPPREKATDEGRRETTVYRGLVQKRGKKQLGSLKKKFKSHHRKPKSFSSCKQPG
Chain of UniProt Q8IVJ1 (Q8IVJ1 whole entry, looked up): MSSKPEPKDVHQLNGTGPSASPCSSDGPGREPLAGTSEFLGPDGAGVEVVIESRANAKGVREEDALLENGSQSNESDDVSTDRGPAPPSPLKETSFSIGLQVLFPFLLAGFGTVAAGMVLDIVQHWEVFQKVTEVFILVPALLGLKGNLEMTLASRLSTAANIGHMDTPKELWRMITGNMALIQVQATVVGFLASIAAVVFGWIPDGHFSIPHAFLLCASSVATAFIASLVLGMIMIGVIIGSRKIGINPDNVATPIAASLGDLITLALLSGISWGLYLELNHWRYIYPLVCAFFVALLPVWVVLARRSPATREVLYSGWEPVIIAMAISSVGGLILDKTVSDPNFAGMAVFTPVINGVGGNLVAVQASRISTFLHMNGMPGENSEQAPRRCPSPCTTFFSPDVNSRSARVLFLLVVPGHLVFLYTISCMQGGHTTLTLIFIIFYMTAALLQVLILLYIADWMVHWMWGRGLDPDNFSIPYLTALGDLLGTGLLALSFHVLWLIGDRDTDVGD
Chain of UniProt Q9NTJ3 (Q9NTJ3 whole entry, looked up): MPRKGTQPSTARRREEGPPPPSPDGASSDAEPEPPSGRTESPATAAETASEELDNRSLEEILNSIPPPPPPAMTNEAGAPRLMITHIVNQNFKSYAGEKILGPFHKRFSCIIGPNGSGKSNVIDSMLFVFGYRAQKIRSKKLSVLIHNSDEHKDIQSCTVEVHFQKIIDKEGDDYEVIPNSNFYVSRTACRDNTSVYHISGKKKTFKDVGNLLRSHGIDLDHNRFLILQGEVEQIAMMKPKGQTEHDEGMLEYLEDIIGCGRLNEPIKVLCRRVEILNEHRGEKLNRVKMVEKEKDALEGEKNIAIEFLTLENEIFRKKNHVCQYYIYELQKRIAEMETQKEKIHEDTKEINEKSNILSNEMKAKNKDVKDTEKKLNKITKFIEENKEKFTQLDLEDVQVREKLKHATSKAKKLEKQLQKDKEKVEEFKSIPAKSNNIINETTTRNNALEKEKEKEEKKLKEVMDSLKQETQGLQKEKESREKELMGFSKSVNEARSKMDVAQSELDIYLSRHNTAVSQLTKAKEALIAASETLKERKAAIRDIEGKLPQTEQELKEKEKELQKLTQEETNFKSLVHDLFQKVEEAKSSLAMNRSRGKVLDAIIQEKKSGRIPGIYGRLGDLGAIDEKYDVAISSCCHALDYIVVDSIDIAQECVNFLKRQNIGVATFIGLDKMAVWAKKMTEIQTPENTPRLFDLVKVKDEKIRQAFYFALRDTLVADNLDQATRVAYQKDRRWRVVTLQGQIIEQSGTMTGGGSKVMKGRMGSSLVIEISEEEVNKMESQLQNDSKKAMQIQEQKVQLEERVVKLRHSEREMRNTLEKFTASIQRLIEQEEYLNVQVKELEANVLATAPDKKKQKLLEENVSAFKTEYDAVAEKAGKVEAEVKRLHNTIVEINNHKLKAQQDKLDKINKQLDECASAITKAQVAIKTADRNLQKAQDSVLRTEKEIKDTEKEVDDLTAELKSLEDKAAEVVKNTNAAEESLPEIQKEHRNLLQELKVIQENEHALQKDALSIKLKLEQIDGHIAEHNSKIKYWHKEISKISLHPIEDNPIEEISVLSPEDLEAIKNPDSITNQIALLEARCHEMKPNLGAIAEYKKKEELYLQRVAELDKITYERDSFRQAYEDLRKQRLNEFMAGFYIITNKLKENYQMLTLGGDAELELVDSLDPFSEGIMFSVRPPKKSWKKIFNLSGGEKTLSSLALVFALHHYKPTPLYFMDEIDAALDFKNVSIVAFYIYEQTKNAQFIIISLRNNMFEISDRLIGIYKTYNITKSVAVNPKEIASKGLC

Target	log2 fold change [1]	log2 fold change (vorinostat)	log2 fold change (silmitasertib)	log2 fold change [2]	log2 fold change (entospletinib)
SLC30A9 (UniProt Q6PML9)	-0.109	0.071	-0.058	0.004	-0.027
STK26 (UniProt Q9P289)	-0.027	-0.032	0.035	-0.045	-0.026
SSX5 isoform 2 (UniProt O60225)	-0.111	-0.059	0.091		-0.035
SLC41A1 (UniProt Q8IVJ1)		0.06	-0.063	-0.37 (active)	0.007
SMC4 (UniProt Q9NTJ3)	0.013	-0.296 (active)	0.011	-0.015	0.009
SURF2 (UniProt Q15527)	-0.01			0.04	0.049
SZT2 (UniProt Q5T011)		1.2 (active)	-0.081		-0.1
SNUPN (UniProt O95149)	-0.076	-0.037	0.142	-0.043	-0.066
SSNA1 (UniProt O43805)	-0.036	-0.34 (active)	0	-0.023	-0.065
SMPD2 (UniProt O60906)		0.261	-1.47 (active)		0.058
